Broadly, the AC50 is the concentration at which the activity in the assay is half-maximal.

Molecules are shown by their SMILES. Results filed as inconclusive are left out. Activity calls are given as the source filed them. Rule for the calls, unless noted: active = hit-call score of the fitted dose curve at least 0.9, where 1 is the maximum; inactive = score below 0.9.

Outcome and AC50 data for seven compounds are collected here from PubChem BioAssay (EPA / NIEHS).

For experiment [1], the target named is human Vitamin D Receptor (VDR), VDR (gene 7421) (UniProt P11473). Kind of experiment: ATG_VDR_TRANS: Attagene TRANS-FACTORIAL HepG2 Assay for human Vitamin D Receptor (VDR) (AID 2283022; active = hit-call score of the fitted dose curve at least 0.9, where 1 is the maximum). The gist of the method: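 Steps: transfect HepG2 with GAL4-UAS-driven reporter constructs; dose compounds 24 h; isolate RNA, reverse-transcribe, PCR-amplify with 6-FAM-labelled primer extension and HpaI digestion; quantify fragments by capillary electrophoresis relative to DMSO.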
human Vitamin D Receptor (VDR), VDR (gene 7421), sequence (P11473 whole entry, looked up, the tested form may be a part): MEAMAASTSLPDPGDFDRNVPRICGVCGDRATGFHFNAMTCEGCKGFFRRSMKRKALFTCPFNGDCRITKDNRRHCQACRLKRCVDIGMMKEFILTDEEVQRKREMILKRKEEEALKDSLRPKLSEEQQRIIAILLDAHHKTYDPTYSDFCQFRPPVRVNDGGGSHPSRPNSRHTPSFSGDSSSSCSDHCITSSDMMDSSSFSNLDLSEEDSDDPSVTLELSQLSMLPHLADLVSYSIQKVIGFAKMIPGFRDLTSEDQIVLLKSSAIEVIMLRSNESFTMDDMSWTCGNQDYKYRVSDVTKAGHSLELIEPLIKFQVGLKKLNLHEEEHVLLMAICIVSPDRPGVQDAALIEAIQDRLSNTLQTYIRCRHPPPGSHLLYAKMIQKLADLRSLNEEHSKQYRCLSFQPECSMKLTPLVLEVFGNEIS

Experiment [2] is described as follows: BSK_3C_SRB: Viability Assessment in the BioMAP Diversity Plus: 3C Assay (AID 2283023).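 Note: cells read 24 h after compound dosing; fitted both ways against DMSO so a hit may be signal rise or drop.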 The following applies: primary human endothelial cells (HUVEC). The gist of the method:
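Absorbance at 560 nm of sulforhodamine B-stained (0.1%) total protein served as a cytotoxicity readout in human umbilical vein endothelial cells, 24 h after chemical treatment. Signal was fitted bidirectionally relative to DMSO.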

Read-out in experiment [3]: Matrix Metallopeptidase 1 (MMP1), MMP1 (gene 4312)
Nature of the experiment: BSK_BE3C_MMP1: BioMAP Diversity Plus: BE3C Assay for Matrix Metallopeptidase 1 (MMP1) Biomarker Activity (AID 2283024). The following applies: primary human bronchial epithelial cells; actives raise or lower the signal. Summed up: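 In this multiplexed primary-cell system, human bronchial epithelium received chemicals for 24 h before an ELISA for MMP1. Values reflect bidirectional fits normalised to the DMSO baseline.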

Experiment [4] is described as follows: BSK_3C_Vis: BioMAP Diversity Plus: 3C Assay for Morphology Visualization (AID 2283025).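 For AC50: light microscopy image of cell morphology used as background control.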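 Note: fitted both ways so gain or loss versus DMSO counts.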 The following applies: primary human endothelial cells (HUVEC). Summed up:
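Light-microscopy morphology readout, 24 h exposure, human primary umbilical vein endothelium; analysed relative to DMSO with bidirectional fitting.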

A short description of experiment [5]: BSK_4H_SRB: Viability Assessment in the BioMAP Diversity Plus: 4H Assay (AID 2283027).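 For AC50: curves fitted both ways versus DMSO so AC50 may be loss or gain.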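 Note: cells exposed to compound for 24 h before staining.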 The settings on record: primary human endothelial cells (HUVEC). The gist of the method:
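Cytotoxicity readout: sulforhodamine B (0.1%) staining of total protein after 10% TCA fixation, measured at 560 nm in human umbilical vein endothelium at 24 h. DMSO set the baseline; fitting was bidirectional.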

Experiment [6] is described as follows: BSK_BE3C_SRB: Viability Assessment in the BioMAP Diversity Plus: BE3C Assay (AID 2283028). The settings on record: primary human bronchial epithelial cells. The gist of the method: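 Cells (human bronchial epithelial, primary) are treated with chemicals, and after 24 h the parallel cultures are fixed in 10% TCA. These are then stained with 0.1% SRB and read at 560 nm. Gain or loss of signal is fitted relative to DMSO.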

Read-out in experiment [7]: Thrombomodulin, THBD (gene 7056)
Kind of experiment: BSK_3C_Thrombomodulin: BioMAP Diversity Plus: 3C Assay for Thrombomodulin Biomarker Activity (AID 2283029). The following applies: primary human endothelial cells (HUVEC); actives raise or lower the signal. Summed up: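 In a multiplexed primary-cell system, human umbilical vein endothelium received chemical and was assayed 24 h later for thrombomodulin by ELISA. Parallel cultures were SRB-stained (0.1% SRB after 10% TCA fixation, read at 560 nm) to flag cytotoxicity.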

Read-out in experiment [8]: Urokinase-type plasminogen activator receptor (uPAR), PLAUR (gene 5329)
Kind of experiment: BSK_4H_uPAR: BioMAP Diversity Plus: 4H Assay for Urokinase-type plasminogen activator receptor (uPAR) Biomarker Activity (AID 2283030). The following applies: primary human endothelial cells (HUVEC); actives raise or lower the signal. Summed up: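 Cell-surface uPAR ELISA signal, measured 24 h after dosing human umbilical vein endothelial cells, was analyzed with bidirectional fitting relative to DMSO. Parallel SRB staining of total protein tracked overt cytotoxicity.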

Read-out in experiment [9]: Vascular endothelial growth factor receptor 2 (Homo sapiens) (UniProt P35968)
Kind of experiment: BSK_4H_VEGFRII: BioMAP Diversity Plus: 4H Assay for Vascular endothelial growth factor receptor 2 (VEGFR2) Biomarker Activity (AID 2283031). The settings on record: primary human endothelial cells (HUVEC); actives raise or lower the signal. Summed up: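 ELISA read-out of VEGFRII in primary human umbilical vein endothelium, taken 24 h after chemical treatment. Responses are expressed relative to DMSO, with bidirectional fitting.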

Read-out in experiment [10]: Human Leukocyte Antigen - DR isotype (HLADR), HLA-DRA (gene 3122)
Kind of experiment: BSK_BE3C_HLADR: BioMAP Diversity Plus: BE3C Assay for Human Leukocyte Antigen - DR isotype (HLADR) Biomarker Activity (AID 2283032). The settings on record: primary human bronchial epithelial cells; actives raise or lower the signal. The gist of the method: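 BioMAP BE3C format: human bronchial epithelium, 24 h compound treatment, ELISA detection of HLA-DR, with bidirectional analysis relative to DMSO.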

Read-out in experiment [11]: Vascular cell adhesion molecule 1 (VCAM1), VCAM1 (gene 7412)
Nature of the experiment: BSK_4H_VCAM1: BioMAP Diversity Plus: 4H Assay for Vascular cell adhesion molecule 1 (VCAM1) Biomarker Activity (AID 2283033).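 For Outcome: cell-surface VCAM-1 protein measured by ELISA.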 The settings on record: primary human endothelial cells (HUVEC); actives raise or lower the signal. The gist of the method:
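In this human endothelial (HUVEC) system, biomarker ELISA was run 24 h after compound addition, and total protein in parallel wells was assessed by SRB at 560 nm; DMSO served as negative control.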

Read-out in experiment [12]: Interferon-gamma inducible Protein 10 (IP10), CXCL10 (gene 3627)
Kind of experiment: BSK_BE3C_IP10: BioMAP Diversity Plus: BE3C Assay for Interferon-gamma inducible Protein 10 (IP10) Biomarker Activity (AID 2283034). The settings on record: primary human bronchial epithelial cells; actives raise or lower the signal. Summed up:
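BE3C cells (human bronchial epithelial, primary); 24 h exposure; ELISA for IP-10; DMSO-referenced bidirectional fit.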

Read-out in experiment [13]: Monokine induced gamma interferon (MIG), CXCL9 (gene 4283)
Kind of experiment: BSK_BE3C_MIG: BioMAP Diversity Plus: BE3C Assay for Monokine induced gamma interferon (MIG) Biomarker Activity (AID 2283035).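 Note: MIG protein measured by ELISA in BE3C cultures after 24 h of dosing.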 The settings on record: primary human bronchial epithelial cells; actives raise or lower the signal. Summed up: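 hu bronchial epithelial 1° cells, 24 h cpd; MIG by ELISA; bidirectional fit, DMSO = baseline.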

Read-out in experiment [14]: Transforming growth factor beta 1 (TGFb1), TGFB1 (gene 7040)
Nature of the experiment: BSK_BE3C_TGFb1: BioMAP Diversity Plus: BE3C Assay for Transforming growth factor beta 1 (TGFb1) Biomarker Activity (AID 2283036;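 note: TGF-b1 protein level measured by ELISA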). The following applies: primary human bronchial epithelial cells; actives raise or lower the signal. The gist of the method:
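TGF-b1 measured via ELISA, 24 h after chemical dosing of human bronchial epithelial cells (BE3C). Overt cytotoxicity assessed in parallel by SRB (0.1%, TCA-fixed, 560 nm); analysis bidirectional relative to DMSO.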

Read-out in experiment [15]: Plasminogen activator inhibitor-1 (PAI1), SERPINE1 (gene 5054)
Nature of the experiment: BSK_BE3C_PAI1: BioMAP Diversity Plus: BE3C Assay for Plasminogen activator inhibitor-1 (PAI1) Biomarker Activity (AID 2283037). The settings on record: primary human bronchial epithelial cells; actives raise or lower the signal. Summed up:
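In this multiplexed primary-cell system, bronchial epithelial cells receive test chemical and are sampled at 24 h. PAI-1 is read by ELISA, with DMSO serving as negative control for bidirectional fitting.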

Read-out in experiment [16]: urokinase plasminogen activator (uPA), PLAU (gene 5328)
Kind of experiment: BSK_BE3C_uPA: BioMAP Diversity Plus: BE3C Assay for urokinase plasminogen activator (uPA) Biomarker Activity (AID 2283038).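 Note: uPA protein level quantified by ELISA in cell cultures; uPA read one day after compound addition.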 The following applies: primary human bronchial epithelial cells; actives raise or lower the signal. Summed up: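 Bronchial epithelial cells (human, primary); chemical 24 h; uPA by ELISA; bidirectional fit vs DMSO. SRB (0.1%, after 10% TCA fixation, 560 nm) in parallel cultures for cytotoxicity.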

Read-out in experiment [17]: Urokinase-type plasminogen activator receptor (uPAR), PLAUR (gene 5329)
Nature of the experiment: BSK_BE3C_uPAR: BioMAP Diversity Plus: BE3C Assay for Urokinase-type plasminogen activator receptor (uPAR) Biomarker Activity (AID 2283039).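 For Outcome: cells exposed to compound for one day before measurement.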 The following applies: primary human bronchial epithelial cells; actives raise or lower the signal. The gist of the method: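 Chemically treated human bronchial epithelial cells (lung primary) are assayed for uPAR by ELISA after 24 h, with data fitted in both directions using DMSO as negative control.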

Read-out in experiment [18]: Interleukin-6 (IL6), IL6 (gene 3569)
Kind of experiment: BSK_CASM3C_IL6: BioMAP Diversity Plus: CASM3C Assay for Interleukin-6 (IL6) Biomarker Activity for (AID 2283040). The following applies: primary human coronary artery smooth muscle cells; actives raise or lower the signal.

Read-out in experiment [19]: Tissue plasminogen activator (tPA), PLAT (gene 5327)
Nature of the experiment: BSK_BE3C_tPA: BioMAP Diversity Plus: BE3C Assay for Tissue plasminogen activator (tPA) Biomarker Activity (AID 2283041).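 Note: tPA level quantified by ELISA one day after compound addition.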 The settings on record: primary human bronchial epithelial cells; actives raise or lower the signal. Summed up:
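Using human lung primary bronchial epithelial cells, tPA was measured by ELISA 24 h after dosing; data fitted relative to DMSO.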

As to `Cc1ccc(N)cc1O`, the outcome in experiment [1], in [2], in experiment [3], in [4], in [5] and in experiment [6] was inactive. Also, the result in [7], in experiment [8], in experiment [9], in experiment [10], in [11] and in experiment [12] was inactive. Further, the result in experiment [13], in experiment [14], in [15], in experiment [16], in [17] and in [18] was inactive. Also, the outcome in experiment [19] was inactive.

For the compound `Cc1ccc(C)c(O)c1`, the outcome in experiment [1], in experiment [2], in experiment [3], in experiment [4], in experiment [5] and in experiment [6] was inactive. Moreover, the outcome in experiment [7], in [8], in experiment [9], in experiment [10], in [11] and in [12] was inactive. In addition, the outcome in experiment [13], in experiment [14], in [15], in [16], in [17] and in experiment [18] was inactive.

As to `O=C(O)CCN(C1(C(=O)NO)CCCC1)S(=O)(=O)c1ccc(Oc2ccc(F)cc2)cc1`, the result in experiment [1], in experiment [2], in [3], in [4], in experiment [6] and in experiment [7] was inactive. Further, the outcome in experiment [8], in experiment [9], in experiment [10], in experiment [11], in experiment [12] and in [13] was inactive. Besides, the result in [14], in experiment [15], in [16], in experiment [17] and in experiment [18] was inactive.

On to `CCCN(C1CCN(C(=O)C2CCNCC2)CC1)[C@@H]1CCc2ccc(OC)cc2C1`, for which the call in experiment [1], in [2], in experiment [3], in [4], in experiment [5] and in experiment [6] was inactive. Moreover, the outcome in experiment [7], in experiment [8], in experiment [9], in [10], in experiment [11] and in [12] was inactive. Besides, the outcome in [13], in experiment [14], in experiment [15], in experiment [16], in [17] and in experiment [18] was inactive. Further, in experiment [19], the result was inactive.

Turning to `CCCCCCCCO`, the result in experiment [1], in [2], in [3], in [4], in experiment [5] and in experiment [6] was inactive. The result in experiment [7], in experiment [8], in [9], in experiment [10], in experiment [11] and in experiment [12] was inactive. In addition, the outcome in experiment [13], in experiment [14], in experiment [15], in experiment [16], in experiment [17] and in experiment [18] was inactive. For the same compound, in experiment [19], the result was inactive.

For the compound `Cc1[nH]cnc1C[C@H]1CCc2c(C)c3ccccc3n2C1=O`, the compound was classed as inactive in experiment [1], in experiment [3], in experiment [6], in experiment [7], in experiment [9] and in experiment [10]. Further, the outcome in experiment [12], in experiment [13], in experiment [14], in experiment [15], in [16] and in [18] was inactive. For the same compound, the outcome in [19] was inactive. The concentration at half-maximal activity (AC50) in [2] is 26 µM (active); in [4], 18.4 µM (active); in experiment [5], 24 µM (active); in [8], 22.5 µM (active); in [11], 28.9 µM (active); in [17] it was 24.1 µM (active).

For the compound `CN(C)c1ccc(N=NS(=O)(=O)O)cc1`, the compound was classed as inactive in [1], in [2], in experiment [3], in experiment [4], in experiment [6] and in experiment [7]. In addition, the outcome in [8], in experiment [9], in [10], in [12], in experiment [13] and in experiment [14] was inactive. In addition, the result in experiment [15], in experiment [16], in experiment [17] and in experiment [18] was inactive. Moreover, the concentration at half-maximal activity (AC50) in [11] was 8.31 µM (active).
